# PubChem BioAssay
# Inconclusive results are not listed. For some of these results: Entries with a potency or affinity are not part of this list. The source made the active and inactive calls. Unless noted, the rule behind the calls is not given here.
# Legend:
# [1] = growth inhibition of DIPG glioma cells, dose response, cell-based, SU-DIPG-XVII, MIPE5.0, CellTiter-Glo, qHTS (AID 1347060; cut-off not given, nearly all actives have AC50 up to about 26 µM;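 for AC50: cells exposed to compound for 48 hours before viability readout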); conditions: SU-DIPG-XVII viability, CellTiter-Glo ATP luminescence
# [2] = growth inhibition of DIPG glioma cells, dose response, cell-based, SU-DIPG-XIII, MIPE4.0, CellTiter-Glo, qHTS (AID 1347061; cut-off not given, nearly all actives have AC50 up to about 37 µM;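 note: cells exposed to compound for 48 hours before readout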); conditions: SU-DIPG-XIII viability, CellTiter-Glo ATP luminescence
# [3] = test system: Hepatitis C virus NS3 helicase; assay: HCV NS3 helicase inhibitors, primary screen, biochemical, fluorescence polarization, LOPAC1280 library (AID 687035; in the data active = inhibition above about 37%); conditions: Purified HCV NS3 helicase, Cy5-dT15 ssDNA binding fluorescence polarization; stronger effect = higher value; concentration not given here
# [4] = Cy5 fluorescence quenching or enhancement artefacts, artefact control for HCV NS3 helicase inhibitor project, biochemical, LOPAC1280 (AID 687037); conditions: Cy5-DNA-NS3h complex fluorescence interference counterscreen
# [5] = phospholipid biosynthesis inhibitors in animal cells, primary screen, cell-based, LOPAC library, screen 4 (AID 1347384); conditions: phospholipid biosynthesis inhibition screen, at 10 µM
# [6] = circadian clock period modulators, cell-based, LOPAC library, luminescence reporter (AID 2774); conditions: circadian reporter cells, at 7 µM, actives lie on both sides;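 note: values are relative to mean of DMSO wells on each plate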
# [7] = polyglutamine-triggered caspase-3 activation inhibitors, cell-based (AID 1583); conditions: polyglutamine-induced caspase-3 activation, cell assay; stronger effect = higher value;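 tested at 10 µM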
# [8] = suppressors of polyQ aggregation in yeast, 75Q-TubU reporter (AID 1593); conditions: Yeast 75Q polyglutamine aggregation reporter
# [9] = rescue of polyQ-huntingtin neuronal dysfunction in worms, whole organism, C. elegans mechanosensory neurons, N-terminal huntingtin (AID 1599); conditions: touch response, stronger effect = higher value
# [10] = inhibitors of mitochondrial cytochrome c release, biochemical, purified mitochondria (AID 1603); conditions: stronger effect = lower value;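 note: mouse liver mitochondria challenged with calcium chloride; signal normalized to the plate average as 100%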
# [11] = inhibitors of polyQ protein aggregation (AID 1604); conditions: polyglutamine-induced protein aggregation inhibition assay; stronger effect = higher value; tested at 2.5 µM
# [12] = enhancers of glutamate uptake in motor neurons, MN-1 cell line (AID 1612); conditions: MN-1 motor neuron cells, stronger effect = higher value;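 note: tested at 1 µM final; 0% = mean of DMSO vehicle wells on each plate; positive means more glutamate uptake than control and negative means less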
# [13] = reducers of polyQ inclusions in PC12 cells, cell-based, NGF-treated PC12, GFPQ80 (AID 1614); conditions: PC12 NGF-treated GFP-polyQ80 inclusion reduction;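 note: lower means fewer inclusions and 0 means no inclusions at all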
# [14] = suppressors of polyglutamine aggregation in yeast, 75Q-TubH (AID 1616); conditions: S. cerevisiae 75Q-TubH polyglutamine aggregation suppression; stronger effect = higher value
# [15] = modifiers of HSF1 nuclear foci, imaging, Selleck Cancer Library (AID 1347162; in the data active = plate-normalised HSF1 focus index below about 0.46); conditions: human cells, at 10 µM; SSMD: measured here: HSF1 foci SSMD mean; cell count: measured here: cell number; plate-normalised HSF1 focus index: stronger effect = lower value
smiles,measurement,setting,value
COc1ccc2[nH]c(S(=O)Cc3ncc(C)c(OC)c3C)nc2n1 (configuration not stated),outcome,[1],inactive
CCN(C)C(=O)Oc1cccc([C@H](C)N(C)C)c1,outcome,[2],inactive
O=C1Cc2cc(CCN3CCN(c4nsc5ccccc45)CC3)c(Cl)cc2N1,inhibition,[3],2% (inactive)
same,fluorescence ratio (interference),[4],1 (inactive)
same,outcome,[5],inactive
CC(=O)Oc1cc(C(C)C)c(OCCN(C)C)cc1C,period change,[6],-0.155 h (inactive)
same,inhibition,[3],-6% (inactive)
same,fluorescence ratio (interference),[4],1 (inactive)
same,outcome,[5],inactive
CN(N=O)C(=O)N[C@@H]1[C@@H](O)[C@H](O)[C@@H](CO)O[C@@H]1O,inhibition,[7],-0.83%
same,score,[8],1.48
same,rescue above control,[9],-12.1
same,cytochrome c release ratio,[10],1.09
same,inhibition of aggregation,[11],69%
same,glutamate uptake change,[12],-14.8%
same,inclusion score,[13],2
same,aggregation suppression score,[14],1.03
same,outcome,[1],inactive
COc1cc2c(c(OC)c1OC)-c1ccc(OC)c(=O)cc1[C@@H](NC(C)=O)CC2,inhibition,[7],-76.8%
same,score,[8],1.26
same,rescue above control,[9],-5.06
same,cytochrome c release ratio,[10],0.87
same,inhibition of aggregation,[11],97.2%
same,glutamate uptake change,[12],-10.3%
same,aggregation suppression score,[14],1.64
same,period change,[6],-0.41 h (inactive)
same,inhibition,[3],-1% (inactive)
same,fluorescence ratio (interference),[4],1 (inactive)
same,AC50,[1],29.5 nM (active)
same,outcome,[5],inactive
Cc1cc(=O)oc2cc(O)ccc12,AC50,[2],0.418 µM (active)
Clc1ccc(Cn2c(CN3CCCC3)nc3ccccc32)cc1,period change,[6],0.175 h (inactive)
same,inhibition,[3],0% (inactive)
same,fluorescence ratio (interference),[4],1 (inactive)
same,outcome,[5],inactive
CC(=O)c1ccc2c(c1)N(CCCN(C)C)c1ccccc1S2,outcome,[5],inactive
O=C(CCCCCCC(=O)Nc1ccccc1)NO,AC50,[1],1860 nM (active)
same,SSMD,[15],-0.489
same,cell count,[15],6970
same,plate-normalised HSF1 focus index,[15],0.984 (inactive)
CCCCCCCCCCCCCCCCCCCCCCO,outcome,[2],inactive
CN1CCN(c2c(F)cc3c(=O)c(C(=O)O)cn(CCF)c3c2F)CC1,outcome,[2],inactive
COc1cc2ncnc(Nc3ccc(F)c(Cl)c3)c2cc1OCCCN1CCOCC1,AC50,[2],38.2 µM (active)
same,SSMD,[15],-3.63
same,cell count,[15],5320
same,plate-normalised HSF1 focus index,[15],0.813 (inactive)
NCCCNCCSP(=O)(O)O,period change,[6],-0.025 h (inactive)
same,inhibition,[3],-3% (inactive)
same,fluorescence ratio (interference),[4],1 (inactive)
same,outcome,[5],inactive
OC(CCN1CCCCC1)(c1ccccc1)C1CC2C=CC1C2 (configuration not stated),inhibition,[3],-3% (inactive)
same,fluorescence ratio (interference),[4],1 (inactive)
same,outcome,[2],inactive
same,outcome,[5],inactive
COc1c(C)c2c(c(O)c1C/C=C(\C)CCC(=O)OCCN1CCOCC1)C(=O)OC2,AC50,[1],590 nM (active)
same,SSMD,[15],-0.00851
same,cell count,[15],7610
same,plate-normalised HSF1 focus index,[15],0.999 (inactive)
C#CCN(C)CCCOc1ccc(Cl)cc1Cl,period change,[6],0.03 h (inactive)
same,inhibition,[3],-6% (inactive)
same,fluorescence ratio (interference),[4],1 (inactive)
same,outcome,[5],inactive
CCN(CC)C(=O)c1ccc(O)c(OC)c1,period change,[6],-1.55 h (active)
same,inhibition,[3],0% (inactive)
same,fluorescence ratio (interference),[4],1 (inactive)
same,outcome,[5],inactive
CCCN(CCC)CCc1cccc2c1CC(=O)N2,period change,[6],0.155 h (inactive)
same,inhibition,[3],-3% (inactive)
same,fluorescence ratio (interference),[4],1 (inactive)
same,outcome,[5],inactive
CC(C)Cn1cnc2c(N)nc3ccccc3c21,outcome,[1],inactive
CNCCCC1c2ccccc2C=Cc2ccccc21,period change,[6],-0.13 h (inactive)
same,inhibition,[3],-3% (inactive)
same,fluorescence ratio (interference),[4],0.9 (inactive)
same,outcome,[5],inactive
NC(N)=NC(N)=NCCc1ccccc1,outcome,[1],inactive
Cn1c(=O)c2c(ncn2CC2OCCO2)n(C)c1=O,outcome,[1],inactive
Cc1nc(Nc2ncc(C(=O)Nc3c(C)cccc3Cl)s2)cc(N2CCN(CCO)CC2)n1,AC50,[1],16600 nM (active)
same,SSMD,[15],-0.87
same,cell count,[15],6550
same,plate-normalised HSF1 focus index,[15],0.957 (inactive)
CC(C)(Oc1ccc(C2CC2(Cl)Cl)cc1)C(=O)O (configuration not stated),period change,[6],0.045 h (inactive)
same,inhibition,[3],-1% (inactive)
same,fluorescence ratio (interference),[4],1 (inactive)
same,outcome,[2],inactive
same,outcome,[5],inactive
O=[N+]([O-])c1ccc(O)c2ncccc12,AC50,[1],6610 nM (active)
COc1cccc2c1C(=O)c1c(O)c3c(c(O)c1C2=O)C[C@@](O)(C(C)=O)C[C@@H]3O[C@H]1C[C@H](N)[C@H](O)[C@H](C)O1,AC50,[1],118 nM (active)
same,SSMD,[15],-15.6
same,cell count,[15],7130
same,plate-normalised HSF1 focus index,[15],0.198 (active)
O=C(O)c1cc(=O)[nH]c(=O)[nH]1,outcome,[1],inactive
CNC1CCCN(c2c(F)cc3c(=O)c(C(=O)O)cn(C4CC4)c3c2OC)C1 (configuration not stated),outcome,[1],inactive
O=C(O)[C@H](O)[C@@H](O)[C@H](O[C@@H]1O[C@H](CO)[C@H](O)[C@H](O)[C@H]1O)[C@H](O)CO,outcome,[1],inactive
CN1CCN(c2c(F)cc3c(=O)c(C(=O)O)cn4c3c2OCN4C)CC1,outcome,[2],inactive
C[C@H]1[C@H](NC(=O)/C(=N/OC(C)(C)C(=O)O)c2csc(N)n2)C(=O)N1S(=O)(=O)O (stereo in doubt),outcome,[2],inactive
C[C@@H](O)[C@H]1C(=O)N2C(C(=O)O)=C(SCCN=CN)C[C@H]12,inhibition,[3],-1% (inactive)
same,fluorescence ratio (interference),[4],1 (inactive)
same,outcome,[5],inactive
CNCCc1ccccn1,inhibition,[7],24.5%
same,score,[8],1.2
same,rescue above control,[9],-9.72
same,cytochrome c release ratio,[10],0.91
same,inhibition of aggregation,[11],75.9%
same,glutamate uptake change,[12],-5.29%
same,inclusion score,[13],2
same,aggregation suppression score,[14],1.84
N=C(N)N1CCc2ccccc2C1,outcome,[5],inactive
O=C(O)CN(CCN(CC(=O)O)CC(=O)O)CCN(CC(=O)O)CC(=O)O,period change,[6],0.145 h (inactive)
same,inhibition,[3],-2% (inactive)
same,fluorescence ratio (interference),[4],1 (inactive)
same,outcome,[5],inactive
CN(C(=O)CN(CCO)CC(=O)N(C)C(C)(C)Cc1ccccc1)C(C)(C)Cc1ccccc1,inhibition,[7],-62.8%
same,score,[8],1.1
same,rescue above control,[9],0
same,cytochrome c release ratio,[10],5.27
same,inhibition of aggregation,[11],66.7%
same,glutamate uptake change,[12],-0.7%
same,aggregation suppression score,[14],1.14
CC(=O)N[C@@H](CC(C)C)C(=O)O,inhibition,[7],23.7%
same,score,[8],0.82
same,rescue above control,[9],14.2
same,cytochrome c release ratio,[10],1.03
same,inhibition of aggregation,[11],74.7%
same,glutamate uptake change,[12],2.89%
same,inclusion score,[13],2
same,aggregation suppression score,[14],0.909
Cc1c(N)c(=O)n(-c2ccccc2)n1C,inhibition,[7],13.4%
same,score,[8],1.65
same,rescue above control,[9],-0.44
same,cytochrome c release ratio,[10],0.9
same,inhibition of aggregation,[11],81.5%
same,glutamate uptake change,[12],-10.8%
same,inclusion score,[13],1
same,aggregation suppression score,[14],1.31
CN(C)CC/C=C1\c2ccccc2Sc2ccc(Cl)cc21,inhibition,[7],3.29%
same,score,[8],0.95
same,rescue above control,[9],0
same,cytochrome c release ratio,[10],1.06
same,inhibition of aggregation,[11],59.1%
same,glutamate uptake change,[12],14.9%
same,aggregation suppression score,[14],0.956
